TDP1 cell noCPT: qHTS for Inhibitors of human tyrosyl-DNA phosphodiesterase 1 (TDP1): qHTS in cells in absence of CPT; DT40 Tdp1-/- hTDP1 cells, no CPT, ATP luminescence, 48 h; Potency, µM (titrated, usually from 46.2 µM), most hits filed as inhibitors; actives 15% (n = 420,000); also: nearly all actives have a fitted effect of over 55% in size
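Chicken DT40 Tdp1-/- cells stably complemented with human TDP1 were seeded at 400 cells/well with DMSO in place of 20 nM camptothecin. After compound pinning, cells grew at least 48 hr at 37 °C; viability read by CellTiter-Glo luminescence.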
TDP1 cell CPT: growth inhibition of DT40 Tdp1-/-;hTDP1 cells with camptothecin (screen for TDP1 inhibitors). actives 12% (n = 420,000). AID 686979. Potency, µM (titrated, usually from 46.2 µM), hits mostly inhibitors. chicken DT40 Tdp1-/-;hTDP1 cells + 20 nM CPT, ATP luminescence, 48 h; also: nearly all actives have a fitted effect of over 55% in size
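Cell growth measured by CellTiter-Glo luminescence after a minimum 48 h, 37 C compound exposure with 20 nM CPT in Tdp1-knockout DT40 cells stably expressing hTDP1, seeded 400/well; qHTS titration format.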
TGFb inhibitor: blocks TGF-b signaling; actives 1.2% (n = 410,000); Potency, µM (titrated, usually from 46.1 µM), most hits filed as inhibitors; HepG2 CAGA-GFP TGF-b/SMAD3 reporter, GFP fluorescence, 18 h; TGF-beta stimulated, 500 pg/mL final; also: nearly all actives have a fitted effect of over 65% in size
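HEPG2 CAGA-GFP cells (1000/well, DMEM with 1% FBS) were pre-incubated 2 h at 37 degrees C, given compound by pin tool, then stimulated with TGF-beta at 500 pg/mL final for 18 h before per-cell GFP fluorescence imaging.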
S-ASM inh: inhibitors of human secretory acid sphingomyelinase | P17405 | placental ASM, HMU-PC fluorogenic substrate, 60 min | Potency, µM (doses to about 57.5 µM), hits mostly inhibitors | actives 0.006% (n = 340,000) | AID 504937
Target sequence (P17405 47-631 limits assumed): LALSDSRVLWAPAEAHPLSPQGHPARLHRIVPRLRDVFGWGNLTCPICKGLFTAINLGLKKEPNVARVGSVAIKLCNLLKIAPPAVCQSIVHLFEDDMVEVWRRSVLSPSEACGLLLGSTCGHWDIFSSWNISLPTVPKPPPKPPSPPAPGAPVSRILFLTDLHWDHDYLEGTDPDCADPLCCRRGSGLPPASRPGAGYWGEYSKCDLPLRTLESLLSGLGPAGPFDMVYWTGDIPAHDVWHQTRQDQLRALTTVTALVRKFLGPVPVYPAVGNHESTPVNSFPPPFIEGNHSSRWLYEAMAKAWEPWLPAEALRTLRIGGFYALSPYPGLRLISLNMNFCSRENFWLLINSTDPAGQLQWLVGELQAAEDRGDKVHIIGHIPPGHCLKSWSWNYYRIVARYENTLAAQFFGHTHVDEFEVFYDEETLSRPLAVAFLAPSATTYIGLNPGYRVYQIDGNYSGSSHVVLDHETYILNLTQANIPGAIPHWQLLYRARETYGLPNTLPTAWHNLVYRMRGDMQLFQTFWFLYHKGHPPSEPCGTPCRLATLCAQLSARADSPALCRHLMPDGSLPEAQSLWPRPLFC
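Fluorescence read-out (Ex 386 nm, Em 447 nm) after stopping the reaction at pH 10. Enzyme: ASM from human placenta; substrate HMU-PC0, 9 uM final; 60 min, 37 °C. Compound preincubation 10 min, ambient temperature.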
IL-1B inflam inh: blocks inflammasome-driven IL-1 beta release. THP-1 LPS/ATP IL-1B secretion, AlphaLISA, 16 h; active compounds read low. activity change, % at 57.5 µM. actives 4.7% (n = 360,000); in the data active = activity change below about -50%; inconclusive = mostly about -30% to -49%
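Secreted IL-1B measured by AlphaLISA bead assay after 16 h compound exposure of THP-1 cells; compounds (final up to 57.5 uM) added 1 h before LPS (250 ng/mL) and ATP (1.25 mM) stimulation; lower signal means less secretion.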
HepG2 tox: counter-screen for TGF-b inhibitors: cytotoxicity in HepG2 cells; HepG2 CAGA-GFP viability, ATP luminescence, 18 h; Potency, µM (doses to about 46.1 µM), usual class: cytotoxic; actives 0.76% (n = 410,000); AID 588856
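CellTiter-Glo luminescence gave cytotoxicity after 18 hours at 37 degrees C. The cells were HepG2 CAGA-GFP in 1% FBS DMEM, stimulated with 500 pg/mL TGF-beta after compound addition. %Activity was normalised to no-cell wells (complete cell-killing) and DMSO (no toxicity), and curves were fitted and classified.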
Hits are given with their value; n = inactive; u = inconclusive; x = not tested or not shown. Only some compounds are listed: those with a hit (about 19% of all), similar ones and a draw of the others. Unless noted, calls follow the shape of the dose curve; as a rule, active = well fitted curve in the direction sought with a large enough effect; inconclusive = small, poorly fitted or top-dose-only effect, or another doubt; inactive = no such curve, though single readings can be large; an effect the other way counts as inactive or inconclusive.

SMILES | TDP1 cell noCPT | TDP1 cell CPT | TGFb inhibitor | S-ASM inh | IL-1B inflam inh | HepG2 tox
O=C(Cc1ccccc1)N[C@@H]1c2ccccc2CC[C@@H]1OCc1ccccc1 | n | n | n | n | n | n
O=C(Nc1ccc(C(=O)NCc2ccccc2)cc1)C1=CSCCO1 | n | n | n | n | n | n
COc1ccc(CCNC(=O)CCCn2nc(C)c3sc4ccccc4c3c2=O)c(OC)c1 | u | 23µM | n | x | x | n
CCOc1ccccc1CNC(=O)c1cccn1-c1nnc(N2CCCCC2)s1 | u | u | u | x | x | n
CCCCCC(=O)Nc1cccc(C2=NOC3(C2)C[C@@H](C(N)=O)N(C(=O)Cc2ccc([N+](=O)[O-])cc2)C3)c1 (stereo partly specified) | u | u | u | n | n | n
Cc1ccc(CCC(=O)Nc2ccc(N(C)C)cc2)o1 | u | 16µM | n | n | n | n
CCCCOc1ncnc2c1[nH]c1ccc(F)cc12 | 8.2µM | 9.2µM | n | n | u | n
Cc1nnc(N2CCCC(C(=O)NCc3ccc(OC(C)C)cc3)C2)c2nn(-c3ccccc3)c(C)c12 (stereo unspecified) | u | u | n | n | u | n
C[C@@]12C(C[C@H](O)[C@@]34C[C@@H](CCC13)[C@@H](CO)C4=O)[C@](C)(C(=O)O)CC[C@@H]2O (stereo partly specified) | u | u | n | x | n | n
Cc1ccc(Cn2c(C(C)Nc3nc(-c4ccc(Cl)cc4)cs3)nc3cc(C(=O)NCCCO)ccc32)cc1 (stereo unspecified) | 8.2µM | 10µM | u | n | n | n
c1ccc(COc2ncnc3c2ncn3CCCNCC2CCCO2)cc1 (stereo unspecified) | n | n | n | n | n | n
COCCCn1c(C2CCCCC2)nc2oc3cc(OC)ccc3c(=O)c2c1=O | 20.6µM | u | n | n | n | n
CC[n+]1c(C)sc2cc(OC)ccc21 | 2.9µM | 2.6µM | n | n | -67 | n
O=C(CC(C(=O)O)n1ccnc1)c1ccc(Cl)cc1 (stereo unspecified) | 7.08µM | 7.08µM | n | x | x | n
Cc1cccc(-c2cccc(NC(=O)C3CCCN(C(=O)c4csc(C)n4)C3)c2)c1 (stereo unspecified) | 1.3µM | 1.46µM | u | n | u | n
CCN(CC)c1ccc(NC(=S)NC(=O)c2ccco2)cc1 | 18.4µM | 18.4µM | u | n | n | n
O=c1[nH]c(C2CCN(S(=O)(=O)c3cccc(C(F)(F)F)c3)CC2)nc2c1nnn2Cc1cccc(F)c1 | 21µM | 18µM | u | n | -68 | n
COc1ccccc1CNC(=O)C1CCN(Cc2nc(-c3cccc(Cl)c3)oc2C)CC1 | u | 20.6µM | n | n | n | n
CCC1CCCCN1C(=O)CSc1n[nH]c(-c2ccccc2)n1 (stereo unspecified) | u | u | u | x | x | n
N#CC1=C(N)Oc2cc(N)ccc2C1C1CCCCC1 (stereo unspecified) | 21µM | u | n | n | u | n
COc1ccc(C(=O)N2CCN(c3cccc(Cl)c3)CC2)cc1 | 16µM | u | n | n | -59 | n
Cc1ccc(NNC(=O)CCc2ccccc2)c(C)c1 | n | n | n | n | x | n
CC(=O)NC(=S)Nc1cccc2c(C)cc(C)nc12 | n | n | n | n | n | n
